Reference: ChEMBL document CHEMBL3988442, “University of Dundee, Small-Polar-MMV Screening Library” (2021)
For some assays here: Results with a measured potency or affinity are listed apart.

Assays:
Set-up in all cases: scale not given: direction of the effect not stated beside the values
[1] = target: Protein translocase subunit SecA (Escherichia coli (strain K12)) (UniProt P10408); experiment: Assay to Identify E. coli SecA ATPase Inhibitors; assay type: functional; conditions: 30 µM
[2] = target: T1, Ubiquitin-activating enzyme e1, putative (Leishmania donovani (strain BPK282A1)) (UniProt E9BSI1); experiment: Leishmania donovani Ubiquitin Activating Enzyme (LdE1); assay type: functional; conditions: 30 µM
T1 sequence (whole entry): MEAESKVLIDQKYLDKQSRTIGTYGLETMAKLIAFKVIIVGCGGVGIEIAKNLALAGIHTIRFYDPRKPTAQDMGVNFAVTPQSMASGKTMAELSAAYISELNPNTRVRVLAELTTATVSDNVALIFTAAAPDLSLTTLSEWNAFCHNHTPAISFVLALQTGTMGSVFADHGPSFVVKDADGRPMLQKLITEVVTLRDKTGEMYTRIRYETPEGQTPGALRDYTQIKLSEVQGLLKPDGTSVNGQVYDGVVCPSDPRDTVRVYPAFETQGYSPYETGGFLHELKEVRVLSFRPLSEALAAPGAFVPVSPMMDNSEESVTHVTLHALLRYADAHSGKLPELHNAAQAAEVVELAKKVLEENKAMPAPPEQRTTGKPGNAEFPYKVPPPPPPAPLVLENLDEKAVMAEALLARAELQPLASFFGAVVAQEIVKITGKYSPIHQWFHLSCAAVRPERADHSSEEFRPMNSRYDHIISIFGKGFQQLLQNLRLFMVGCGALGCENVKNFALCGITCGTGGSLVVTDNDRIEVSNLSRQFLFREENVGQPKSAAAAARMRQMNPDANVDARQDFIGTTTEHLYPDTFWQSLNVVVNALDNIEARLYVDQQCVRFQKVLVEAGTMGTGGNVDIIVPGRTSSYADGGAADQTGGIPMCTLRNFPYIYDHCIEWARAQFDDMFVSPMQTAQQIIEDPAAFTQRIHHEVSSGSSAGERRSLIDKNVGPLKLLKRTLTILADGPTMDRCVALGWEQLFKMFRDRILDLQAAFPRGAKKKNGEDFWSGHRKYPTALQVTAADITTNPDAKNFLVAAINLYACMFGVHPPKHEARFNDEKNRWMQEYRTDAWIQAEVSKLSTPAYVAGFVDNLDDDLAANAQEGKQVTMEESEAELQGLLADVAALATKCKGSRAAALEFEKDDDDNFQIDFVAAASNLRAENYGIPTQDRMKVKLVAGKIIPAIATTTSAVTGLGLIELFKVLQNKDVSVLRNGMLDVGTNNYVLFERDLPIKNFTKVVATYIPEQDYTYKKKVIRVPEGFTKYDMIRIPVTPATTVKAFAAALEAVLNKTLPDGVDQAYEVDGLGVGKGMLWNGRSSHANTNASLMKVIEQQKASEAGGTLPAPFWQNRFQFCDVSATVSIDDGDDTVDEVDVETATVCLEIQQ

[3] = target: AMP-activated protein kinase, AMPK (Homo sapiens) (UniProt P54646+O43741+P54619+Q9UGJ0+Q9Y478+Q13131+Q9UGI9); experiment: AMP-dependent Kinase enzyme assay. An in vitro enzyme assay that detects ADP turnover that is directly proportional to AMPK activity. This uses naive AMPK that is activated during the assay with MK-8722; assay type: functional; conditions: 30 µM
[4] = target: Sialic acid-binding Ig-like lectin 9 (Homo sapiens) (UniProt Q9Y336); experiment: Hs-Siglec9 ALPHAscreen SOP 20170721; conditions: 10 µM
[5] = system: Trypanosoma cruzi; experiment: Trypanosoma cruzi phosphomannomutase and mannose-1-phosphate guanylyltransferase assay; assay type: functional; conditions: 10 µM
[6] = target: T2, Arginase-2, mitochondrial (Homo sapiens) (UniProt P78540); experiment: in vitro enzyme assay to detect the production of urea directly proportional to the activity of Arginase II; assay type: functional; conditions: 33.3 µM; note: in the data most compounds retested in dose-response had high values
T2 sequence (whole entry): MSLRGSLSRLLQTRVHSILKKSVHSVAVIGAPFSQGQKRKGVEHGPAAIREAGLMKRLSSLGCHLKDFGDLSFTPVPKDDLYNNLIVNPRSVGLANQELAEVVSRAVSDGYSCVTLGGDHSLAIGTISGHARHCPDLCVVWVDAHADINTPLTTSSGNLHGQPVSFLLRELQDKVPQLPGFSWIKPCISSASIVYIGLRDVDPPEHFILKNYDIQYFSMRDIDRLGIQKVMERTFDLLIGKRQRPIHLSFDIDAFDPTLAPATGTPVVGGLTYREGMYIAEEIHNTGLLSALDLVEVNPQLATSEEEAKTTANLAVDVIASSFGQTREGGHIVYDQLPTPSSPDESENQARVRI

[7] = target: T3, Proteasome subunit beta (Trypanosoma cruzi) (UniProt O96673); experiment: Trypanosoma cruzi proteasome chymotrypsin-like activity (TcProtChymo) assay.; note: in the data most compounds retested in dose-response had high values; assay type: functional; conditions: 9.37 µM
T3 sequence (whole entry): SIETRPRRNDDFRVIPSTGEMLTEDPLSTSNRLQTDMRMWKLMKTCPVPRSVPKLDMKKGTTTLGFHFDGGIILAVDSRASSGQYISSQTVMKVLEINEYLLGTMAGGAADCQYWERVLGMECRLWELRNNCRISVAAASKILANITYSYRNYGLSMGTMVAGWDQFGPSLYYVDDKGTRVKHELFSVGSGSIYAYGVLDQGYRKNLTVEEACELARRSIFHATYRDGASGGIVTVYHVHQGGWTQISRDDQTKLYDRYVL

[8] = organism: Homo sapiens; experiment: To identify inhibition of the IFN signalling (Jak-Stat) pathway via expression of an eGFP reporter gene under the control of an IFN-stimulated response element (ISRE) containing MxA promoter.; assay type: functional; conditions: 30 µM
[9] = target: T4, Tyrosyl-tRNA synthetase, putative (Trypanosoma cruzi (strain CL Brener)) (UniProt Q4DSP6); experiment: Trypanosoma cruzi tyrosyl tRNA synthetase (TcYRS) _High Tyrosine SOP; assay type: functional; conditions: 30 µM; note: in the data most compounds retested in dose-response had high values
T4 sequence (whole entry): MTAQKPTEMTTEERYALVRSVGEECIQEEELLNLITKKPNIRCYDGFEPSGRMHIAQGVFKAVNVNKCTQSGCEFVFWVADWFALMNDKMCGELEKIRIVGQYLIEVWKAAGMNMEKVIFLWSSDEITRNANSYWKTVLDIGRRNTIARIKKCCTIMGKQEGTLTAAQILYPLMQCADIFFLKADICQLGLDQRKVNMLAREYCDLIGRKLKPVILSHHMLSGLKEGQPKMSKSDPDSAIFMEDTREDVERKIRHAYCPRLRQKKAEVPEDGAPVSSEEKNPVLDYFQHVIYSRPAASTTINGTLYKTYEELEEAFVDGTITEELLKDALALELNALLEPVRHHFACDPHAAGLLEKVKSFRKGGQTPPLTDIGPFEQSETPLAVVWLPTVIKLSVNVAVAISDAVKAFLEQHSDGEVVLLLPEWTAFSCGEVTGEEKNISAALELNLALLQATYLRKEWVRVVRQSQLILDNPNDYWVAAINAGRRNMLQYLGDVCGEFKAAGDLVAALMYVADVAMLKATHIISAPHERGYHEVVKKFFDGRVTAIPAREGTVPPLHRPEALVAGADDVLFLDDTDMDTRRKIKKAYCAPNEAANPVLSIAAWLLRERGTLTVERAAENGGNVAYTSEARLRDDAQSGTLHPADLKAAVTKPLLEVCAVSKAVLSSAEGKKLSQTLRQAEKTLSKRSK

[10] = target: T4, Tyrosyl-tRNA synthetase, putative (Trypanosoma cruzi (strain CL Brener)); experiment: Trypanosoma cruzi tyrosyl tRNA synthetase (TcYRS) SOP; assay type: functional; conditions: 30 µM
[11] = target: Chromo domain-containing protein 1 (Saccharomyces cerevisiae (strain ATCC 204508 / S288c) (Baker's yeast)) (UniProt P32657); experiment: ScCHD-1 Enzyme Inhibition Assay; assay type: functional; conditions: 30 µM; note: in the data most compounds retested in dose-response had high values
Chain of Chromo domain-containing protein 1 (Saccharomyces cerevisiae (strain ATCC 204508 / S288c) (Baker's yeast)) (P32657 whole entry, the tested form may be a part): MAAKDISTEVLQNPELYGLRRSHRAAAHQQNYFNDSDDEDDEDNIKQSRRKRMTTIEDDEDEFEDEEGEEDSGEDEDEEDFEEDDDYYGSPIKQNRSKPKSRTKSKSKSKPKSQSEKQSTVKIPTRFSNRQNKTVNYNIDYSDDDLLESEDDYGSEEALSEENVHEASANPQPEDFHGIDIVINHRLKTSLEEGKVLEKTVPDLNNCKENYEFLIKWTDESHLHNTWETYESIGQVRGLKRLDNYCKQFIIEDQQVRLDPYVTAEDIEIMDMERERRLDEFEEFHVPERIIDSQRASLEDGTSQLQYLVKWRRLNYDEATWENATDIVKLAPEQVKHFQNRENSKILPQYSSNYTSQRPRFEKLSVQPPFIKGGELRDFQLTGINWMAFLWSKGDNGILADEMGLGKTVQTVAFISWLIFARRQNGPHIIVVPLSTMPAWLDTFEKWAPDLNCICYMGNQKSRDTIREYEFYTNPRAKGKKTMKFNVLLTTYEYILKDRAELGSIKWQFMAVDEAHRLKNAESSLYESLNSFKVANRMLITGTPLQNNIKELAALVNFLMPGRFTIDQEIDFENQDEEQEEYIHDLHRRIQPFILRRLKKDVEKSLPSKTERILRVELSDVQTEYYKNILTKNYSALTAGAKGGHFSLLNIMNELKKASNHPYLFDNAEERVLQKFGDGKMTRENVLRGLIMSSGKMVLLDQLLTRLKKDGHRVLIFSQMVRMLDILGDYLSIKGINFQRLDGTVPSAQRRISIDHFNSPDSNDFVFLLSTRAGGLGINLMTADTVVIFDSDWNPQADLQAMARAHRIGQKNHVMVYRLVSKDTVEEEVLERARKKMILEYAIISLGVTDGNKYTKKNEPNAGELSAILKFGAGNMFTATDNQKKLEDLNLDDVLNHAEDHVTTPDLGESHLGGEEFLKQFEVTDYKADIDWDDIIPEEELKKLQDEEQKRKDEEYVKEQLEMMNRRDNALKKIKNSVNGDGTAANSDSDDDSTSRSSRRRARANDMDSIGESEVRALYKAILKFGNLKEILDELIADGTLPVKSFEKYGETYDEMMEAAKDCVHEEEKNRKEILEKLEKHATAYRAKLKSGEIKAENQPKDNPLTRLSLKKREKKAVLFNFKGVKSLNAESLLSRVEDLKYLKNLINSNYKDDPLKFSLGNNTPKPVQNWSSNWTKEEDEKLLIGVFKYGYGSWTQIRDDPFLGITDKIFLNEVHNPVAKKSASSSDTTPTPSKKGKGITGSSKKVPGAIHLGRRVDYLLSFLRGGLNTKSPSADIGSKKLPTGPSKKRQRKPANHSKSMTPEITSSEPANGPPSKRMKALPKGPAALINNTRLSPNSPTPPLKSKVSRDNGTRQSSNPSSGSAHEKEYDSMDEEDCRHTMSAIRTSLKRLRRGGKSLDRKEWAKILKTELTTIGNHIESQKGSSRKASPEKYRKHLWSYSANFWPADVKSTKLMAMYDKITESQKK

Chain of Sialic acid-binding Ig-like lectin 9 (Homo sapiens) (Q9Y336 whole entry): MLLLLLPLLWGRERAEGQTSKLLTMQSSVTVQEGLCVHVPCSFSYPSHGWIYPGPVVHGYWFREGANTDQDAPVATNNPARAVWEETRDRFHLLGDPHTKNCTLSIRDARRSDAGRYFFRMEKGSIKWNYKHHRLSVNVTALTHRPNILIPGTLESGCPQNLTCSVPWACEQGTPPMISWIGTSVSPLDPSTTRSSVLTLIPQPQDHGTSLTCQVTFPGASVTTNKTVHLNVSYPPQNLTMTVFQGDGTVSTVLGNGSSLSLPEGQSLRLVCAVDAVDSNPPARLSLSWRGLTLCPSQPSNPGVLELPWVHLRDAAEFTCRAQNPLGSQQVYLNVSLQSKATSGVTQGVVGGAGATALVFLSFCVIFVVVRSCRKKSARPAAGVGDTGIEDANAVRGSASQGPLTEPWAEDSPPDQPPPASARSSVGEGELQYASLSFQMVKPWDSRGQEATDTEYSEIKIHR
Chain of Protein translocase subunit SecA (Escherichia coli (strain K12)) (P10408 whole entry): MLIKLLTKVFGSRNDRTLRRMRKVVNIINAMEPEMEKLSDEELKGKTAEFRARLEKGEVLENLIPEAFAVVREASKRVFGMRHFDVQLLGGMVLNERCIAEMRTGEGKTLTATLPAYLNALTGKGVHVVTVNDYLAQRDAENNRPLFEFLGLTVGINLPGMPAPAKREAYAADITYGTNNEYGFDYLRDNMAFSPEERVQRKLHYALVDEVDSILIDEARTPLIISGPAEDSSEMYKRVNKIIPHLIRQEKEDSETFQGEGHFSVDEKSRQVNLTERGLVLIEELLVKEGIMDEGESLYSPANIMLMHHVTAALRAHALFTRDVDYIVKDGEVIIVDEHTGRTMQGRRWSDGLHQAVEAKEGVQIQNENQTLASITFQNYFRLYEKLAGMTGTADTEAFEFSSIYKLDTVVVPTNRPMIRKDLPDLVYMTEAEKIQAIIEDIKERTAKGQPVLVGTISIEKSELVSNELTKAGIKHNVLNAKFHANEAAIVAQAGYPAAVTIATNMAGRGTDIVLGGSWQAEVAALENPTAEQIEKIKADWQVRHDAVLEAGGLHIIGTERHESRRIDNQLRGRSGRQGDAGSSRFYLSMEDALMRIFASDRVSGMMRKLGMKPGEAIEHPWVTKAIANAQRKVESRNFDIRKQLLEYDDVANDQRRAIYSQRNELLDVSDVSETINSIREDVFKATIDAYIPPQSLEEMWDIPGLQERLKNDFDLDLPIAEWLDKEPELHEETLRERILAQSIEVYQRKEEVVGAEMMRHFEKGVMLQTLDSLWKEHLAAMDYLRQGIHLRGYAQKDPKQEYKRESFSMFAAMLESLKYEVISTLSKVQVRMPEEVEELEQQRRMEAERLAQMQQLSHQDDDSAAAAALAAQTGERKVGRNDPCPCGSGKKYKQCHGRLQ

| Compound | Percent Effect [1] | Percent Effect [2] | Percent Effect [3] | Percent Effect [4] | Percent Effect [5] | Percent Effect [6] | Percent Effect [7] | Percent Effect [8] | Percent Effect [9] | Percent Effect [10] | Percent Effect [11] |
| --- | --- | --- | --- | --- | --- | --- | --- | --- | --- | --- | --- |
| CCC(=O)N1CCC2(CC1)COc1ccccc1S(=O)(=O)N(C)C2 | -4.24% | 16.2% | -6.69% | 20.9% | 1.27% | 2.23% | 9.7% | 7.17% | 7.53% | 18.5% | -11.2% |
| COCCn1cc(C(=O)N2CCCC2c2cc(C)no2)ccc1=O (configuration not stated) | -2.03% | 8.11% | 1.75% | 2.51% | -0.965% | 2.38% | 9.48% | 1.94% | 7.94% | 12.2% | -3.51% |
| Cc1ncc(CNC(=O)c2nn(C)c3c2CS(=O)(=O)CC3)s1 | -3.9% | 9.33% | 3.53% | 5.84% | 3.73% | -6.16% | 13.3% | 4.95% | 9.52% | 12.8% | -9.87% |
| CCN1CCC(NC(=O)CN2CCCC2Cn2cncn2)CC1 (configuration not stated) | -0.772% | 6.33% | -1.15% | -1.21% | -5.64% | 0.645% | 8.92% | 4.26% | 3.12% | 2.53% | -22.4% |
| O=C(NCCNc1ncccn1)C1CCN(C(=O)C2CC2)CC1 | -2.16% | 13.5% | 5.28% | -1.97% | -4.55% | 5.36% | 0.718% | 13.2% | 6.93% | 13.4% | 3.86% |
| CCn1cc(N2Cc3nc(N4CCOCC4)ncc3C2=O)cn1 | -4.68% | 17.3% | -4.89% | 0.208% | 0.786% | -9.33% | 4.44% | -2.82% | 2.12% | 5.13% | -15.2% |
| c1ccc(-n2ccnc2)c(CNCC2CNc3ccnn3C2)c1 (configuration not stated) | -2.24% | 18.2% | -5.79% | 12.2% | 7.68% | 1.07% | 2.53% | 17.5% | 5.83% | 21.9% | -7.36% |
| CN(CCCc1cnn(C)c1)C(=O)C1CCOC1 (configuration not stated) | -4.14% | 2.74% | 3.21% | 1.94% | -6.46% | -1.36% | 13.1% | 10.7% | 3.23% | 2.5% | -1.18% |
| CCN(CC)C(CNC(=O)c1ccc(S(C)(=O)=O)cc1)c1ccco1 (configuration not stated) | -2.81% | 2.7% | 6.63% | -6.01% | 3.91% | -2.5% | 14.8% | 8.16% | 8.91% | 11% | 3.77% |
| COc1ccc(CN2CC[C@H]3[C@H]2CCN3C(=O)c2cnn(C)c2)cc1 | -0.777% | 13.5% | 4.48% | -12.3% | -3.23% | 2.87% | 12.2% | 9.65% | 1.08% | 7.69% | -5.75% |
| CC(NC(=O)Cc1cccs1)c1nnc2n1CCCCC2 (configuration not stated) | -5.37% | 10.8% | 0.496% | 4.55% | 1.95% | -1.66% | -7.54% | -0.0451% | 3.96% | 15.8% | 1.56% |
| CC(=O)N1CC[C@@H]2CN(C(=O)c3ccco3)CCO[C@@H]2C1 | 0.266% | 13.3% | 8.75% | 0.752% | -4.33% | 6.29% | 12.8% | -9.46% | 3.19% | 3.85% | -2.25% |
| CCn1nc(C)c2nc(C(C)C)nc(NCCOC)c21 | -4.55% | 6.67% | 7.63% | 3.6% | 2.36% | -4.4% | 15.5% | 19.2% | 5.29% | 12.8% | -9.33% |
| COc1ccccc1CC1CCCN(CC(=O)N2CCOCC2)C1 (configuration not stated) | -0.695% | -7.79% | 1.77% | 6.99% | 1.08% | 2.32% | -1.54% | 2.85% | -1.91% | 0% | -10% |
| Cc1cc(C)nc(N2Cc3cnn(Cc4ccc(F)cc4)c3C2)n1 | -6.24% | -2.67% | 1.55% | -0.223% | -7.5% | -2.6% | 10.6% | 33.6% | -6.01% | -6.17% | -5.39% |
| CCOc1ccc(Cl)c(C(=O)N2CCN(C(=O)c3ccoc3C)CC2)n1 | -5.76% | 20.8% | -1.75% | 5.96% | -4.49% | -1.42% | 15.4% | 12.9% | 7.77% | 12.2% | -6.62% |
| CS(=O)(=O)NC[C@]12COC[C@H]1CN(C(=O)c1ccoc1)C2 | -3.11% | 7.79% | 7.55% | 7.59% | -1.87% | 4.52% | 10.6% | 21.3% | 5.29% | 11.5% | -4.91% |
| Cc1nn(C)c(C)c1C1CCCN1Cc1cccc(C(N)=O)c1 (configuration not stated) | 2.51% | 0% | -3.2% | 12.2% | -4.63% | 3.04% | 9.26% | 8.29% | 2.46% | -1.27% | 0.624% |
| Cn1cc(C(=O)N2CC[C@@H]3[C@@H]2CCN3Cc2cccc(F)c2)cn1 | -5% | 8.11% | 1.6% | -0.0749% | 0.88% | 4.14% | 9.96% | -2.6% | 0% | 10.3% | 1.12% |
| N#Cc1cc(NC(=O)C2CC=CC2)ccc1N1CCC(O)CC1 | -3.63% | 2.7% | -2.38% | 4.36% | -0.193% | 1.91% | 7.41% | 0.178% | 2.65% | 7.32% | -2.26% |
| CC(C)Oc1ncccc1CNC(=O)C1CCCN(C(=O)C2CC2)C1 (configuration not stated) | -5.21% | 5.26% | -7.89% | -1.61% | -4.89% | 0% | 7.52% | 24.1% | 2.45% | 7.32% | -4.9% |
| COc1ccc(CN2C[C@H]3CN(c4ccsc4)C(=O)[C@H]3C2)cc1 | -1.53% | 0% | 6.82% | -0.914% | -3.23% | 0.955% | 19% | 14.6% | 2.16% | 10.3% | -1.59% |
